The record followed here is the supplement of paper PMC6555819.

In this experiment the test system is RARa:RXR (NR concentration 270 nM, RXRa partner concentration 90 nM). Nature of the experiment: PBM binding z-score (relative to random genomic background probes); higher = stronger binding; sequences stand for … in GC…GCGATTGACAGCGTAGAATGAAGG
The method in brief:
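Ligand-free nuclear receptor dimers were bound for 1 h to custom Agilent 4×180K protein-binding microarrays. Detection used antibodies against each partner (one per run). Binding z-scores rest on regression-normalized fluorescence, with random background probes as the reference.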
TGAATGAGGTTAAAGATCTGGGAACGTGGCGTCG: the PBM binding z-score was found to be 1.8.

Turning to CTCGCAAGGTCGGTTGAGGTGAGTATACGGATAA, the PBM binding z-score came out at 1.19.

On to CCACACAGGTGAAAGGTAACTCAGTCTGGTACGC, for which the PBM binding z-score worked out at 1.76.

CCTACTGCGCCAAGGTCATTGATCAGTCAAAGCA registered a PBM binding z-score of 3.83.

TCTATTAGTTGAAGTGCAACCGACGAGTCCGTTT came in with a PBM binding z-score of 0.832.

AGAACGAGGGCAATGAGTAGATAGCACGGGTGGC yielded a PBM binding z-score of 0.413.

For TTGCCAAGGTGAAGGTCGTTGATCCCTCTGTAGA, the PBM binding z-score stood at 1.6.

For TCTAGTTGGTCACGGAGGTCACACACGACGGGTA, the PBM binding z-score stood at 4.53.

The sequence ACAGACAGGTTAGTGAAGGTAACTCAGCTGGACG showed a PBM binding z-score of 0.306.

GCGATTGGGGCAAAGCAGGTTACCATAAGGTTGG showed a PBM binding z-score of 1.13.

As for ATCTCTAGGTAAGACTCCGTTCAGTGAAGAACGC, the PBM binding z-score was 0.105.

For CCGACTGGGCCACGAAAGGTCATTGATTCAGTGA, the PBM binding z-score turned out to be 4.89.

Regarding AATACAGGGTCATTGTAGGCCAGAGTACGCACAG, the PBM binding z-score was determined as 4.54.

TTACCAAGGTGAGCTGAGGTCGTGGATCCAACTC: the PBM binding z-score worked out at 2.49.

As to TCTATTAGTTGATTAGGGCAACCGCAACAGCGGA, the PBM binding z-score amounted to 0.408.

Turning to AGTCAAAGTTCATCTAGGTAACCTAAGATATGCT, the PBM binding z-score is 3.84.

For TCAGACAGGTGAAGGTAACGCAGGTACGCAGTCG, the PBM binding z-score amounted to 0.66.

On to AGAATGAGGTTATATGTAGATCAGGGAAGAAAGT, for which the PBM binding z-score turned out to be 1.75.

For the sequence GCTCGGAGGACAAGGTCAGAGATTTGTCCGTAGA, the PBM binding z-score turned out to be 1.77.

Regarding TCTGCTAGGTCAGTTGGTCAGGTAACGAGCTGCC, the PBM binding z-score stood at 0.735.

For CCTCGGAGGACTACAGGAGGTCAGAGCTGCCAGA, the PBM binding z-score turned out to be 2.24.

For the sequence GGAACGACGGCAAGTTGATAGCAGAGTTTGATGG, the PBM binding z-score is -0.23.

The sequence ATCTCTAGGTAAAGATAGTTCTGTGAATGCAAAT yielded a PBM binding z-score of 0.347.

As for CGTCCAGGGTCAGAGAGGTCAGTGAATGCCGAGT, the PBM binding z-score was 5.52.

TCTAGTTGGTCACGGAGGTCACACCCGACGGGTA came in with a PBM binding z-score of 4.2.

The sequence TCATATAGGTAAATGCTAAGTGAAAGTCCGATCT displayed a PBM binding z-score of 0.974.

Turning to TCTGCTAGGTCAGCTGGTCAGCTAACGAGCTGCC, the PBM binding z-score was determined as 0.872.

The sequence CTACCAAGGTGAACAAGGGCGTTGATTACTATTC returned a PBM binding z-score of 0.539.

The sequence AGTCAAAGTTCAAGACGAGGTAACGTAAAGCACG showed a PBM binding z-score of 4.02.

GCTGCTAGGTCAGGTTGATCAGCTAACGGGTACG gave a PBM binding z-score of 0.656.

CCTTACGGGTCAAGGTTTTAGCACGGGTGGTACG: the PBM binding z-score came to 4.13.

TGAATGAGGTTATGAGATCAGGGAACGTTGCAAA registered a PBM binding z-score of 1.57.

In turn, AGAACGAGGGCACGCTGAGTTCATAGCAGAGTAG came in with a PBM binding z-score of 2.94.

The sequence AGTCAAAGTTCACTAGGTAACCTAAGATTCAGCT displayed a PBM binding z-score of 3.78.

In turn, GTACCAAGGTGAATAGGTCGTGGATGAGTAGGCG registered a PBM binding z-score of 2.11.

On to CTCCAAAGGTCGTGCTCAGGTGAGTATACCAAAC, for which the PBM binding z-score turned out to be 4.78.

As for TGATATAGGTAAACAGGTGAAAGTCCGTAAGTTA, the PBM binding z-score came to 0.703.

For TCTATTAGTAGATTAGGGCAACCGAAACAGCGGA, the PBM binding z-score amounted to 0.245.

CGTCCAAGGTCATAGGAGGTCAGTGAGGACAGAT had a PBM binding z-score of 6.37.

TCTCGGAGGACACGGAAGGTCAGAGCTCGACATC came in with a PBM binding z-score of 2.45.
